Source: PubChem BioAssay
An excerpt weighted towards active compounds, which were near 4.1% of everything screened.
PolyA inhibitor: blocks polyadenylation in yeast reporter cells | actives 0.02% (n = 300,000) | S. cerevisiae SKY197-pL101 polyadenylation reporter, beta-gal luminescence; efflux-impaired pdr1/pdr3 knockout yeast; score 100 = 6 SD above DMSO | activity score, % at 12 µM;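 active means lowest replicate activity score at least 50, where 100 means six control SD above control mean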;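 further: yeast exposed to compound for 9 h at 30 °C; higher score means more reporter readthrough which indicates perturbed polyadenylation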
IDE cell inh: inhibits human insulin-degrading enzyme in HEK cells | FAbetaB cleavage, fluorescence polarization | P14735 | inhibition, % at 5.59 µM | actives 0.41% (n = 320,000);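 active means percent inhibition above the average of all tested compounds plus 3 SD, set per screening campaign, cut at about 16% in these data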;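 further: IDE supplied by intact live HEK cells; FP after avidin binding of uncleaved biotin substrate so inhibition keeps polarization high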
ALR inh: human ALR oxidase inhibition via reduced H2O2. P55789. purified ALR, DTT oxidation, H2O2 HRP-luminol luminescence. inhibition, % (test concentration not listed). actives 3.8% (n = 290,000);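 active means mean replicate inhibition above about 79%, with every replicate also reaching it, limit read from the data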
Target sequence (P55789 whole entry, looked up): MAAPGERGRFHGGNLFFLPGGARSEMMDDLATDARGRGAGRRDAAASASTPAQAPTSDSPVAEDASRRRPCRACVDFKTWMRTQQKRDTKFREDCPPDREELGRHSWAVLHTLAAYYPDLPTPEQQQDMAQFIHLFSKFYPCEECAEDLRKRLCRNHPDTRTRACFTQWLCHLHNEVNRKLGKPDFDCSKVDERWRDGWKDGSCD
PfM18AAP inh: blocks P. falciparum M18 aspartyl aminopeptidase; recombinant PfM18AAP, H-Glu-NHMec fluorogenic cleavage; inhibition, % at 7.35 µM; actives 1.2% (n = 290,000); AID 1822;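 active means inhibition above the campaign mean inhibition over all tested compounds plus 3 SD, cut at about 28% in these data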
IDE cell activ: IDE (human) activation, cell-based. activation, % at 5.96 µM. AID 493087. P14735. HEK cells, FAbeta-B cleavage, fluorescence polarization; 0% vehicle, 100% cell-free pure enzyme wells. actives 0.073% (n = 340,000);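 active means activation above the mean of all tested compounds plus 3 SD, set per screening campaign, cut at about 17% in these data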
CaV13 FRET inh: Primary screen for inhibitors of IQ motif and Ca2+-dependent inactivation inhibitor domain binding in CACNA1D, Förster resonance energy transfer in living cells, …; HEK cells, CFP/YFP FRET ICDI-IQ, plate reader, 10 min; percent FRET-ratio fall versus neutral wells; inhibition, % at 12.3 µM; actives 0.098% (n = 340,000);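 active means mean replicate inhibition of at least 30% and at least 1% of replicates passing that level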
A number is an active result; n = inactive; u = inconclusive; x = no result given.

SMILES	PolyA inhibitor	IDE cell inh	ALR inh	PfM18AAP inh	IDE cell activ	CaV13 FRET inh
CC(C)NS(=O)(=O)c1ccc2c(c1)NCC2	n	n	99	n	n	n
COC(=O)C1=C(CCc2ccccc2)NC(=O)NC1c1ccc([N+](=O)[O-])cc1 (stereo unspecified)	u	n	n	x	n	n
O=C(CCN1CCOCC1)c1ccc(Br)cc1	n	n	98	n	n	n
O=C(O)CCC(=O)NNc1nc(-c2ccccc2)c2cc(Cl)ccc2n1	n	n	n	30	n	n
Oc1ccccc1Cc1c(O)ccc2ccccc12	n	n	91	x	n	n
COc1cccc(/C=N/n2c(-c3cc(C)[nH]n3)n[nH]c2=S)c1O	n	n	97.7	n	n	n
C=CCn1c(SCc2csc(-c3ccc(Cl)cc3)n2)nnc1-c1ccccc1OC	n	n	81	n	n	n
CCCc1cc(=O)[nH]c(SCc2nc3ccc([N+](=O)[O-])cc3[nH]2)n1	n	n	99	n	n	n
CC(C)n1c(CN(C)c2ccccc2)nc2ccccc21	n	n	97	n	n	n
O=C1SC(Cc2ccccc2)C(=O)N1c1ccccc1 (stereo unspecified)	n	n	x	n	x	n
Cc1n[nH]c(=O)nc1Nc1ccc(O)cc1	n	n	89	n	n	n
Cc1nc2ccc(S(=O)(=O)NC(C(=O)NC3CCCC3)C(C)C)cc2s1 (stereo unspecified)	n	n	96	n	n	n
O=C(NC(=O)N1CCN(C(c2ccccc2)c2ccccc2)CC1)c1ccccc1	n	n	n	n	n	n
Cc1ccc(-n2[nH]c(=O)c3cccnc32)cc1	n	n	96.7	n	n	n
CCN(CC)CCn1c(SCC(=O)NCc2ccccc2)nc2c(sc3ccccc32)c1=O	n	n	96.5	n	n	n
Cc1ccc2cccc(OCC(=O)N3CC(C)CC(C)C3)c2n1 (stereo unspecified)	n	n	n	n	n	n
O=C(O)c1ccccc1NCc1cccs1	n	n	n	n	n	n
O=C(NCC[C@H]1CC[C@@H](NC(=O)C2CCOCC2)[C@@H](CO)O1)Nc1ccc(Cl)cc1	x	x	x	x	x	n
CCOC(=O)C(=O)Nc1ccccc1C(N)=O	n	n	n	n	n	n
O=C(CNC(=O)C1COc2ccccc2O1)Nc1cc(Cl)ccc1Cl (stereo unspecified)	x	x	x	x	n	n
O=C(C1CCCCC1)N1C[C@@H](n2cc(-c3ccc(F)cc3)nn2)[C@H](O)C[C@@H]1c1ccc(Cl)cc1	x	x	x	x	x	n
CSc1ccccc1-c1cnc(NC(C)=O)cn1	x	x	x	x	x	n
Cc1cc(-c2n[nH]c(=S)n2/N=C/c2ccc(Br)s2)n[nH]1	n	n	96.7	n	n	n
O=C(C=Cc1cccc(O)c1)c1ccccc1O	x	x	x	x	n	n
CCc1nn(CCCC(=O)NCc2ccccc2C)c(=O)c2cc3occc3n12	n	n	n	n	n	n
SMILES	PolyA inhibitor	IDE cell inh	ALR inh	PfM18AAP inh	IDE cell activ	CaV13 FRET inh
CCN(CC)CC(=O)Nc1ccc(-c2nc3cc(NC(=O)CN(CC)CC)ccc3o2)cc1	n	n	n	n	n	n
O=C(Nc1ccc(C(=O)c2ccc(C(=O)O)c(C(=O)O)c2)cc1)c1ccccc1	n	n	n	n	n	n
CC(Oc1ccc(F)cc1)C(=O)Nc1ccc(N2CCOCC2)cc1N1CCOCC1 (stereo unspecified)	n	n	u	x	n	n
CC(C)CC(N)c1cn([C@@H](CCC(=O)O)C(=O)N2CCNCC2)nn1 (stereo partly specified)	n	n	n	n	n	n
S=C(NCCCN1CCOCC1)Nc1ccc(-c2nc3ccccc3[nH]2)cc1	n	n	98	n	n	n
O=C(CN1CCN(S(=O)(=O)c2ccc3ccccc3c2)CC1)Nc1ccc(N2CCOCC2)cc1	n	n	x	n	n	n
S=C(NCCN1CCOCC1)Nc1ccc(Nc2ccccc2)cc1	n	n	99	n	n	n
O=C(CSc1nc(O)c(-c2ccccc2)c(=O)[nH]1)N1CCOCC1	n	n	n	n	n	n
CCOC(=O)C1(C)C=C(Nc2ccc(O)cc2)C(=O)N1c1ccc(O)cc1 (stereo unspecified)	n	n	99.6	33.7	n	n
O=C(/C=C/c1ccco1)NC(=S)Nc1ccccc1N1CCCC1	n	n	n	n	n	n
CCOC(=O)N1CCN(C(=O)c2ccc3c(c2)N(Cc2ccccc2)CCS3)CC1	n	n	98	n	n	n
COC(=O)c1ccc(/C=C/C(=O)c2ccc(OC)c(OC)c2)cc1	n	n	98.6	n	n	x
CCc1nc2c(OCc3ccc(Cl)cc3)cccn2c1N(C)C(=O)c1ccncc1	x	x	x	x	x	n
Nc1cc(=O)[nH]c(SCC(=O)c2ccc(F)cc2)n1	n	n	98	n	n	n
O=c1oc2c(O)cccc2cc1-c1nc2ccccc2[nH]1	n	x	n	n	61	34
Nc1ccc(Sc2ccccc2CC(=O)O)cc1	n	n	99	n	x	x
COc1ccc(OCC(=O)NNc2c3ccccc3nc3ccccc23)cc1	n	n	100	n	n	n
O=C(COC(=O)CCN=C1NS(=O)(=O)c2ccccc21)NNC(=O)c1ccccc1	n	n	n	x	n	n
COc1ccc(C(C2C(=O)CC(C)(C)CC2=O)C2C(=O)CC(C)(C)CC2=O)cc1	n	n	96.8	n	n	n
CNc1sc(C(=O)c2ccccc2F)c(N)c1-c1nc2ccccc2s1	n	n	90.9	n	n	n
COc1cc(C2c3sc(=O)[nH]c3SC3C(=O)N(c4ccc(Br)cc4)C(=O)C32)ccc1O (stereo unspecified)	n	n	n	28	n	n
Cc1ccc(C(=O)N/C(=C/c2ccc(N(C)C)cc2)C(=O)NCC2CCCO2)cc1 (stereo unspecified)	n	n	87	n	n	n
Cc1cccc(NC(=O)CSc2nc3ccccc3o2)c1	n	n	n	n	n	n
O=S(=O)(NN1CCOCC1)c1ccc(Cl)s1	n	n	n	n	n	n
O=C(NNC(=S)NC(=O)c1ccc(Br)cc1)c1ccc([N+](=O)[O-])cc1	n	n	100	n	n	n
CC(C)c1ccc(NNC(=O)C2CCC2)cc1	n	n	x	n	n	n
Cc1cc(OCCN2CCOCC2)ccc1Cl	n	n	n	n	n	n
CC(=O)Nc1nc(-c2ccc3c(c2)CCO3)cs1	n	n	n	n	n	n
COCc1cc(C)nc(N2CCN(c3ccccc3)CC2)c1C#N	n	n	95	n	n	n
